According to PubChem BioAssay (Tox21):
Where “and” joins values, the source holds several entries; their conditions need not be identical. Equal values may be shown once. Some compounds were tested as several samples or in several runs, with calls that do not always agree. Calls of active or inactive are those of the source. Unless noted, calls follow the shape of the dose curve; as a rule, active = well fitted curve in the direction sought with a large enough effect in the repeat runs; inconclusive = weak or mixed curves; inactive = no such curve, though single readings can be large; an effect the other way counts as inactive or inconclusive.

Assays:
[1] = qHTS assay to identify small molecule antagonists of the glucocorticoid receptor (GR) signaling pathway - cell viability counter screen (AID 720693); also: nearly all actives have a fitted effect of over 55% in size
[2] = qHTS assay for identifying genotoxic compounds that show differential cytotoxicity against isogenic chicken DT40 cell lines with known DNA damage response pathways - wild type cell line (AID 743012); also: nearly all actives have a fitted effect of over 60% in size; also: potency is read from the fitted curve at half-maximal effect
In short: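 Viability of DNA repair-proficient chicken DT40 cells was assessed by CellTiter-Glo luminescence following 40 h compound exposure at 37 C/5% CO2.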

[3] = qHTS assay for identifying genotoxic compounds that show differential cytotoxicity against isogenic chicken DT40 cell lines with known DNA damage response pathways - Rev3 mutant cell line (AID 743014); also: nearly all actives have a fitted effect of over 55% in size; also: potency is read from the fitted curve at half-maximal effect
[4] = qHTS assay for identifying genotoxic compounds that show differential cytotoxicity against isogenic chicken DT40 cell lines with known DNA damage response pathways - Rad54/Ku70 mutant cell line (AID 743015); also: nearly all actives have a fitted effect of over 60% in size; also: potency is read from the fitted curve at half-maximal effect
[5] = qHTS assay to identify small molecule antagonists of the androgen receptor (AR) signaling pathway - cell viability counter screen (AID 743033; also: nearly all actives have a fitted effect of over 45% in size; also: potency is read from the fitted curve at half-maximal effect)
[6] = qHTS assay to identify small molecule antagonists of the androgen receptor (AR) signaling pathway using the MDA cell line - cell viability counter screen (AID 743041; also: nearly all actives have a fitted effect of over 45% in size; also: potency is read from the fitted curve at half-maximal effect)
In short: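 Using the breast carcinoma line MDA-kb2 AR-luc, test chemicals were co-incubated with R1881 for 16 h; CellTiter-Fluor reagent, added at 15.5 h, provided a fluorescence measure of live cells.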

[7] = qHTS assay to identify small molecule antagonists of the thyroid receptor (TR) signaling pathway - cell viability counter screen (AID 743064); also: nearly all actives have a fitted effect of over 50% in size; also: potency is read from the fitted curve at half-maximal effect
In short: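 Rat GH3 pituitary tumor cells stably expressing two TR response elements driving luciferase were plated, rested 4 h, then dosed with library compounds and T3 (1 nM final). After 23.5 h at 37 °C, CellTiter-Fluor was added for 30 min and fluorescence recorded.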

[8] = qHTS assay to identify small molecule antagonists of the thyroid receptor (TR) signaling pathway (AID 743065); also: nearly all actives have a fitted effect of over 55% in size; also: potency is read from the fitted curve at half-maximal effect
In short: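 Antagonism measured as loss of luciferase signal in GH3 cells stably carrying a TRE-luciferase reporter, co-treated with compound and T3 (1 nM final) for 23.5 h at 37 C. Viability was read in the same well by CellTiter-Fluor.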

[9] = test system: thyroid hormone receptor (rat, GH3 cells); assay: qHTS assay to identify small molecule agonists of the thyroid receptor (TR) signaling pathway (AID 743066; calls by dose curve)
[10] = biological target: Estrogen receptor (Homo sapiens) (UniProt P03372); assay: qHTS assay to identify small molecule antagonists of the estrogen receptor alpha (ER-alpha) signaling pathway (AID 743069; active = well fitted curve in the direction sought with a large enough effect in the signal ratio in the repeat runs, not every such curve was filed as active; inconclusive = weak or mixed curves, or effect the other way; inactive = no such curve, though single readings can be large or run the other way; the % refers to the signal ratio; also: potency is read from the fitted curve at half-maximal effect)
In short: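 Fluorescence intensity from a beta-lactamase FRET substrate served as the read-out. Cells: HEK293 with stably integrated ER-alpha-UAS-bla reporter. Agonist 17beta-estradiol was co-added with compounds; incubation 18 hr at 37C, substrate 2 hr at room temperature.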

[11] = biological target: Estrogen receptor (Homo sapiens) (UniProt P03372); assay: qHTS assay to identify small molecule agonists of the estrogen receptor alpha (ER-alpha) signaling pathway (AID 743075; calls by dose curve)
[12] = biological target: Estrogen receptor (Homo sapiens) (UniProt P03372); assay: qHTS assay to identify small molecule agonists of the estrogen receptor alpha (ER-alpha) signaling pathway using the BG1 cell line (AID 743079); also: nearly all actives have a fitted effect of over 20% in size; also: potency is read from the fitted curve at half-maximal effect
[13] = qHTS assay to identify small molecule antagonists of the estrogen receptor alpha (ER-alpha) signaling pathway using the BG1 cell line (AID 743080; calls by dose curve;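 also: BG1 cells stimulated with 17beta-estradiol alongside compound; series mostly up to about 70 µM; nearly all actives have a fitted effect of over 25% in size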)
In short: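 Luciferase inhibition measured with ONE-Glo after 30 min at RT in BG1Luc4E2 cells given test compounds and 17beta-estradiol for 21.5 h at 37 C; CellTiter-Fluor viability read in the same wells beforehand.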

[14] = qHTS assay to identify small molecule antagonists of the estrogen receptor alpha (ER-alpha) signaling pathway using the BG1 cell line - cell viability counter screen (AID 743081);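 also: compound given together with 17beta-estradiol as the ER stimulus; nearly all actives have a fitted effect of over 45% in size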; also: potency is read from the fitted curve at half-maximal effect
Aromatase (Homo sapiens) = Aromatase (Homo sapiens) (UniProt P11511); assay: qHTS assay to identify aromatase inhibitors (AID 743083); also: nearly all actives have a fitted effect of over 55% in size; also: potency is read from the fitted curve at half-maximal effect
[15] = biological target: Androgen receptor (Homo sapiens) (UniProt P10275); assay: qHTS assay to identify small molecule antagonists of the androgen receptor (AR) signaling pathway (AID 743035; active = well fitted inhibition curve with a large enough effect in the signal ratio in the repeat runs, not every such curve was filed as active; inconclusive = weak or mixed curves, or effect the other way; inactive = no such curve, though single readings can be large or run the other way; the % refers to the signal ratio)
In short: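 Reporter HEK293 cells were exposed to compounds and R1881 overnight (16 h, 37C); beta-lactamase activity was then quantified by FRET fluorescence.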

[16] = biological target: Androgen receptor (Homo sapiens) (UniProt P10275); assay: qHTS assay to identify small molecule agonists of the androgen receptor (AR) signaling pathway (AID 743036; active = well fitted activation curve with a large enough effect in the signal ratio in the repeat runs, with a control signal flat, not every such curve was filed as active; inconclusive = weak or mixed curves, or effect the other way; inactive = no such curve, though single readings can be large or run the other way; the % refers to the signal ratio)
In short: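 Quantitative HTS of the Tox21 10K library in HEK293 cells bearing a stably integrated UAS-controlled beta-lactamase reporter. Compound exposure lasted 16 h at 37C. Reporter activity was detected by FRET substrate fluorescence after 2 h at room temperature.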

[17] = biological target: Androgen receptor (Homo sapiens) (UniProt P10275); assay: qHTS assay to identify small molecule agonists of the androgen receptor (AR) signaling pathway using the MDA cell line (AID 743040; also: nearly all actives have a fitted effect of over 20% in size)
In short: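 Stable MMTV-luciferase reporter in MDA-kb2 cells; note the promoter carries GR as well as AR response elements. 16 h compound treatment, 37C, 0% CO2; ONE-Glo luminescence endpoint.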

[18] = biological target: Androgen receptor (Homo sapiens) (UniProt P10275); assay: qHTS assay to identify small molecule antagonists of the androgen receptor (AR) signaling pathway using the MDA cell line (AID 743042; also: nearly all actives have a fitted effect of over 55% in size)
In short: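 Antagonist mode: compounds plus R1881 agonist added to MDA-kb2 AR-luc cells, incubated 16 h at 37C. Luciferase reporter luminescence quantified, with multiplexed CellTiter-Fluor readout for cell viability.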

[19] = qHTS assay to identify small molecule antagonists of the estrogen receptor alpha (ER-alpha) signaling pathway - cell viability counter screen (AID 743074; calls by dose curve; also: nearly all actives have a fitted effect of over 45% in size)

Measured: Potency

Aromatase (Homo sapiens), sequence (P11511 whole entry, looked up): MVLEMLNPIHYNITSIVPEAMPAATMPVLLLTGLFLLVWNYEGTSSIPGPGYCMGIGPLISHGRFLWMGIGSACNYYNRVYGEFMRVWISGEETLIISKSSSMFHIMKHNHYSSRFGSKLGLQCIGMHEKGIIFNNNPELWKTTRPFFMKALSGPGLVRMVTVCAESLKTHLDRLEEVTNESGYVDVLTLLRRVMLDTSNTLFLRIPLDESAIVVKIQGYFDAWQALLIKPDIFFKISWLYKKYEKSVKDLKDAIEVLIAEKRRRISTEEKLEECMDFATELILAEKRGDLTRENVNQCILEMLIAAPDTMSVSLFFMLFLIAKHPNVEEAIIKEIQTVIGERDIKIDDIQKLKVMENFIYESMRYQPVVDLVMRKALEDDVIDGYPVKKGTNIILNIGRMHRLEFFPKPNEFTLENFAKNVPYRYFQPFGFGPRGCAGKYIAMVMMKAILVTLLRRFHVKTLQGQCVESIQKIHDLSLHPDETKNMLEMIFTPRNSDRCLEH
Estrogen receptor (Homo sapiens), sequence (P03372 whole entry, looked up): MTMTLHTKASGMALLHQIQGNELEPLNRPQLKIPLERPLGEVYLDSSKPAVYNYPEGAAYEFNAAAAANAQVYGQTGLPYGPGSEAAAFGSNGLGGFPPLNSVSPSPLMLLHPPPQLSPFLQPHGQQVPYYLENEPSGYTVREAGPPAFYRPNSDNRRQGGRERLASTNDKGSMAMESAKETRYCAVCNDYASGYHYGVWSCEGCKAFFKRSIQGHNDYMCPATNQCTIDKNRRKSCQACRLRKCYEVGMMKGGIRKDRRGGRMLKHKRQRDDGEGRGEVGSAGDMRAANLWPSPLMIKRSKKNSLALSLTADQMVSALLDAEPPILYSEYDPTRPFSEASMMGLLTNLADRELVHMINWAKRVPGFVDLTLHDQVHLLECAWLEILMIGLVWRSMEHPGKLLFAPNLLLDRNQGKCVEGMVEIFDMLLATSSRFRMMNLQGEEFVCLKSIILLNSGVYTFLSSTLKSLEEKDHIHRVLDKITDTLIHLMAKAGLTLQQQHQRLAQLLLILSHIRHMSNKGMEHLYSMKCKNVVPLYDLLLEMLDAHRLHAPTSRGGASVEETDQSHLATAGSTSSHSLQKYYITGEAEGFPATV
Androgen receptor (Homo sapiens), sequence (P10275 whole entry, looked up): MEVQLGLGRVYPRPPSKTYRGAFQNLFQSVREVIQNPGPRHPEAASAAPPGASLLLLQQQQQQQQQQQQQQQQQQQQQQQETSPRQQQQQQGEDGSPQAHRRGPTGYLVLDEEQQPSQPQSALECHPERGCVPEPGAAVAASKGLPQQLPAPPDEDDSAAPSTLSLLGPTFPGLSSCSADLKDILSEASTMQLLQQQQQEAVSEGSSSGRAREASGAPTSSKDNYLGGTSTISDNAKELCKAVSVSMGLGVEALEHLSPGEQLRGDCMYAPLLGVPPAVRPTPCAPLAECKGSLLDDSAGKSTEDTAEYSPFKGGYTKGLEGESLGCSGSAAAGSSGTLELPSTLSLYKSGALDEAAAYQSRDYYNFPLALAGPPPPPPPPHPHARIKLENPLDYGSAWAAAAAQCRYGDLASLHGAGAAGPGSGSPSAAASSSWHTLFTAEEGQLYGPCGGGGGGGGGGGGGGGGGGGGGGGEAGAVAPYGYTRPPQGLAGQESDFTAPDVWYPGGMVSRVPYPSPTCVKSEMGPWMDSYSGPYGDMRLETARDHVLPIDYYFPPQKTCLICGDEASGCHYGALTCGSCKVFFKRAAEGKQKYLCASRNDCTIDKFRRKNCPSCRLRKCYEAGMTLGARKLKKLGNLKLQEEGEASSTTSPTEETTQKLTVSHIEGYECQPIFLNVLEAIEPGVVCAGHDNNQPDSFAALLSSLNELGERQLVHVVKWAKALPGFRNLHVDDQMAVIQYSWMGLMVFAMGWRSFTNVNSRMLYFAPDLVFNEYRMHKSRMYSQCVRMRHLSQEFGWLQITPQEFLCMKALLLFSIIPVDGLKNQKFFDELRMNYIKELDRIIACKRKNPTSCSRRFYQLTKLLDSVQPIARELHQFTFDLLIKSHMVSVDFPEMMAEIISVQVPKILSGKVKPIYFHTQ

NS(=O)(=O)c1cc2c(cc1Cl)NC=NS2(=O)=O
not listed: [15] | [16] | [17] | [18] | [19]
inactive: all other assays above

C=CC(=O)OCCCCCCCC(C)C
inactive and 27.3 µM (active): [4]
inactive and 54.4 µM (active): [3]
inactive and 48.5 µM (active): [2]
inactive: all other assays above

NCCc1ccc(O)c(O)c1
inactive and 54.6 µM (active): [14]
active: [2] 54.6 µM | [3] 15.4 µM | [4] 19.4 µM | [8] 48.7 µM
inactive: [1] | [5] | [9] | [10] | [19] | [11] | Aromatase (Homo sapiens)

O=C(O)c1cc(-c2ccccc2)nc2ccccc12
not listed: [10] | [11] | [12] | [13]
inactive: all other assays above

CC(C)(N=C=O)c1cccc(C(C)(C)N=C=O)c1
inactive: [1] | [2] | [3] | [4] | [5] | [6] | [8] | [9] | [19] | [14] | Aromatase (Homo sapiens)

CS(=O)(=O)c1ccc([C@@H](O)[C@@H](CO)NC(=O)C(Cl)Cl)cc1
active: [2] 4.52 µM and 4.92 µM | [3] 7.17 µM and 4.38 µM | [4] 7.17 µM and 4.92 µM
not listed: [15] | [16] | [17] | [18]
inactive: all other assays above

O=[N+]([O-])c1cccc(Cl)c1
not listed: [7] | [15] | [16] | [17] | [18]
inactive: all other assays above

NCc1cccc(CN)c1
not listed: [7] | [15] | [16] | [17] | [18]
inactive: all other assays above

CC(C)(C)C(=O)C1C(=O)c2ccccc2C1=O
active: [2] 60.5 µM and 12.2 µM | [4] 13.7 µM | [7] 67.9 µM | [10] 54.4 µM [inconclusive] and 54.9 µM [inconclusive]
inactive and 13.7 µM (active): [3]
inactive: [1] | [5] | [9] | [19] | [11] | Aromatase (Homo sapiens)

Cc1cc(NS(=O)(=O)c2ccc(N)cc2)no1
inactive: [1] | [2] | [3] | [4] | [5] | [6] | [7] | [8] | [9] | [19] | [14]

Clc1cc(Cl)c(Cl)cc1Cl
62.1 µM (active) and inactive: [12]
not listed: [15] | [16] | [17] | [18]
inactive: all other assays above

O=S(=O)(O)c1cc(S(=O)(=O)O)c2c(N=Nc3ccccc3)c(O)ccc2c1
active: [6] 27.4 µM and 38.6 µM | [14] 27.4 µM and 30.6 µM
not listed: [7] | [15] | [16] | [17] | [18]
inactive: all other assays above

CNC[C@H](O)[C@@H](O)[C@H](O)[C@H](O)CO
inactive: [1] | [2] | [3] | [4] | [5] | [6] | [8] | [9] | [19] | [14]

Oc1ccc2ccccc2c1N=Nc1ccccc1
inactive and 34.4 µM (active): [14]
active: [12] 19.3 µM and 30.6 µM
not listed: [7] | [13] | [15] | [16] | [17] | [18]
inactive: all other assays above

CCCCC(CC)COC(C)=O (stereo unspecified)
inactive: [1] | [2] | [3] | [4] | [5] | [6] | [8] | [9] | [19] | [14] | Aromatase (Homo sapiens)

CCc1ccc(O)cc1
not listed: [10] | [11] | [12] | [13]
inactive: all other assays above

CC(=O)Nc1ccc(C(=O)O)cc1
not listed: [15] | [16] | [17] | [18]
inactive: all other assays above

OC[C@@H](O)[C@@H](O)[C@H](O)[C@@H](O)CO
not listed: [15] | [16] | [17] | [18]
inactive: all other assays above

O=C(Cl)c1c(Cl)c(Cl)c(C(=O)Cl)c(Cl)c1Cl
not listed: [15] | [16] | [17] | [18]
inactive: all other assays above

CC(C)NCC(O)COc1cccc2ccccc12 (stereo unspecified)
active: [7] 30.6 µM | [8] 61.8 µM and 54.5 µM
61.8 µM (active) and inactive: [3] | [4]
inactive: [1] | [2] | [5] | [6] | [9] | [19] | [14] | Aromatase (Homo sapiens)

ClC1=C(Cl)C(Cl)(Cl)C(Cl)=C1Cl
inactive and 770 nM (active): [2] | [4]
inactive and 864 nM (active): [3]
inactive and 48.6 µM (active): Aromatase (Homo sapiens)
active: [8] 54.5 µM
not listed: [15] | [16] | [17] | [18] | [19]
inactive: all other assays above

CCCCCCOC(C)=O
active: [3] 54.5 µM | [4] 61.1 µM
not listed: [7] | [8] | [9] | [15] | [16] | [17] | [18]
inactive: all other assays above

CCC(=O)O
not listed: [8] | [9] | [15] | [16] | [17] | [18]
inactive: all other assays above

CCCCCCCCCCCCOCC1CO1 (stereo unspecified)
not listed: [15] | [16] | [17] | [18]
inactive: all other assays above

O=C(O)c1ccc([N+](=O)[O-])cc1
not listed: [10] | [11] | [12] | [13] | [15] | [16] | [17] | [18]
inactive: all other assays above

OCCOCCOCCOCCO
not listed: [7] | [15] | [16] | [17] | [18]
inactive: all other assays above

CCCCCCC(C)(C)S
inactive: [1] | [2] | [3] | [4] | [5] | [6] | [8] | [9] | [19] | [14] | Aromatase (Homo sapiens)

COCC(=O)O
not listed: [15] | [16] | [17] | [18]
inactive: all other assays above

Cc1cc(O)c2c(c1)C(=O)c1cc(O)cc(O)c1C2=O
12 µM (active) and inactive: [5]
inactive and 38.6 µM (active): [3]
inactive: [1] | [6] | [9] | [10] | [19] | [13]
inactive and 30.6 µM (active): [7]
active: [2] 27.3 µM | [4] 1.68 µM and 3.06 µM | [8] 23.8 µM and 15.4 µM | [14] 29.9 µM and 24.3 µM | Aromatase (Homo sapiens) 23.8 µM and 54.5 µM

C=C(C)C(=O)OCCCCCCCCCCCC
not listed: [15] | [16] | [17] | [18]
inactive: all other assays above

C=C(C)C(=O)OCCCCCC
not listed: [15] | [16] | [17] | [18]
inactive: all other assays above

CCCCC(CC)C(=O)OCCOCCOCCOC(=O)C(CC)CCCC (stereo unspecified)
inactive and 19.3 µM (active): [3]
active: [2] 21.7 µM
not listed: [7]
inactive: all other assays above
